Source: PubChem BioAssay
Most compounds without a hit are left out; they make up all but 1.5% or so of the library.
EBV gp42 block: EBV gp42 inhibition. Fluorescence polarization binding assay, mP read-out. inhibition, % (tested at 21.74 µM). Q1HVG2. 0.42% of 220,000 active; in the data active = inhibition above about 50%
MCL1 BIM primary: disrupts human MCL1 binding to BIM-BH3 peptide. Q07820. GST-MCL1 / FITC-Bim-BH3 fluorescence polarization. inhibition, % at 10.9 µM. 0.68% of 320,000 active. AID 2057;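 active = inhibition above the mean inhibition of all tested compounds plus 3 SD, set per campaign, cut at about 40% in these data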;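 note: higher means more loss of mP so more displacement of Bim peptide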
E coli Lon inh: inhibits E. coli Lon protease | P0A9M0 | purified E. coli Lon protease, fluorescence polarization | inhibition, % at 7.94 µM | 0.42% of 360,000 active; in the data active = inhibition above about 13%, passing the limit was not always enough
Target sequence (P0A9M0 whole entry, looked up): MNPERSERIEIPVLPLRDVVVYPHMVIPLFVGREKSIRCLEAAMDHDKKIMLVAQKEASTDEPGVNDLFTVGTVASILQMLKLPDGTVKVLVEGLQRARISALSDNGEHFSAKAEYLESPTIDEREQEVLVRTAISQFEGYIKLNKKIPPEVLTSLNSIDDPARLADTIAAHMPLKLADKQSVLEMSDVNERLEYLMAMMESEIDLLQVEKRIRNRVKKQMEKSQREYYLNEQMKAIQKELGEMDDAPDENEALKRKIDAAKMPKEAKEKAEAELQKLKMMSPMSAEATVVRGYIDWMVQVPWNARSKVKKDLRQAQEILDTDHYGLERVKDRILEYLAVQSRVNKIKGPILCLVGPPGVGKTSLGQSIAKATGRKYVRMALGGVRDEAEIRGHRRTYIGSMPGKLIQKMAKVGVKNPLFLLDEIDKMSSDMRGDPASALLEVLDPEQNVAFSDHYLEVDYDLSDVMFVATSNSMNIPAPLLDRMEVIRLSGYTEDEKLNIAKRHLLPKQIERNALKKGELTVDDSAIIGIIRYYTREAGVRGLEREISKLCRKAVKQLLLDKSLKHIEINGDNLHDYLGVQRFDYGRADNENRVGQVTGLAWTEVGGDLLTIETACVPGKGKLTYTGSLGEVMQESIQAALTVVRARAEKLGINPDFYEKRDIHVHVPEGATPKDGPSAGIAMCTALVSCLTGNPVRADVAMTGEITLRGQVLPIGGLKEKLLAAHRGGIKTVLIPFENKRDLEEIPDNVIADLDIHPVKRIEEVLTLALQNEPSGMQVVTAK
GLD-1 RNA inh: GLD-1-TGE RNA interaction inhibition (C. elegans) | Q17339 | purified GLD-1 + fluorescein TGE RNA, fluorescence polarization | inhibition, % at 5.96 µM | 0.44% of 320,000 active;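 active = percent inhibition above a per-plate cutoff, the plate mean of test compounds plus 3 SD, cut at about 30% in these data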
Bcl-xL primary: Bcl-xL (human) inhibition; Q07817; GST-Bcl-xL / FITC-Bim BH3 peptide fluorescence polarization; inhibition, % at 10.9 µM; 0.7% of 320,000 active;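 active = inhibition above the mean of all tested compounds plus 3 SD, cutoff set per campaign, cut at about 30% in these data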;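 note: inhibitors lower millipolarization by displacing the labeled peptide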
MEX-5 binding: C. elegans MEX-5 TCR-2 RNA binding activity. Q9XUB2. MEX-5/FITC-TCR2 RNA binding, fluorescence polarization; stronger effect = lower value. activity score (negative = inhibition of binding), % at 10 µM. 0.38% of 300,000 active;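 active = inhibition past about -25% in most replicates, and total fluorescence under double the plate's negative control median, limit read from the data; inconclusive = replicates evenly split on the limit, or fluorescence at least double controls; inactive = too little inhibition in most replicates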
Bcl-xL conf: Bcl-xL (human) inhibition, MCL1 counter-screen confirmation; shares compounds with MCL1 BIM primary; GST-Bcl-xL / FITC-Bim BH3 peptide FP binding; inhibition, % at 10.9 µM; 54% of 1,700 active; AID 2166;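 active = inhibition above a cutoff equal to the mean inhibition of all tested compounds plus 3 SD, cut at about 30% in these data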
MCL1 inh confirm: MCL1-BIM-BH3 interaction inhibition, confirmation. shares compounds with MCL1 BIM primary. GST-MCL1 / FITC-Bim-BH3 fluorescence polarization. inhibition, % at 10.9 µM. 61% of 1,700 active. AID 2168;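 active = inhibition above the average of all tested compounds plus 3 SD, cut at about 40% in these data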
Numbers stand for hits.

For Cc1cccn2c(=O)c(C=C(C#N)C#N)c(N3CCN(c4ccccc4)CC3)nc12 the results were E coli Lon inh inactive and MEX-5 binding inactive.
N#CC(=C=[N-])C1=C(C#N)C(c2ccccc2F)C([n+]2ccccc2)C(O)(C2CC2)N1 (centres undefined) was read as EBV gp42 block inactive, MCL1 BIM primary inactive, E coli Lon inh inactive, GLD-1 RNA inh inactive, Bcl-xL primary inactive and MEX-5 binding inactive.
For Cc1nnc(C)c2c(C)n(-c3ccccc3N)c(C)c12 the results were EBV gp42 block inactive, MCL1 BIM primary 94, E coli Lon inh inactive, GLD-1 RNA inh 46, Bcl-xL primary 96, MEX-5 binding inactive, Bcl-xL conf inactive and MCL1 inh confirm inactive.
O=C(CN1C(=O)/C(=C/c2ccco2)SC1=S)Nc1ccc(C(=O)O)c(O)c1 was read as MCL1 BIM primary 73, E coli Lon inh inactive, GLD-1 RNA inh inactive, Bcl-xL primary inactive, MEX-5 binding -28, Bcl-xL conf inactive and MCL1 inh confirm 48.
For CC1CN(C(=O)COC(=O)c2cncc(Br)c2)CC(C)O1 (centres undefined) the results were E coli Lon inh inactive.
For N#C/C(=C\c1ccc(O)c(O)c1)C(=O)NCCc1ccccc1 the results were MCL1 BIM primary 42, E coli Lon inh inactive, GLD-1 RNA inh inactive, Bcl-xL primary inactive, Bcl-xL conf 31 and MCL1 inh confirm 45.
`COc1ccc2c(c1)c1nc3ccccc3nc1n2CC(=O)OC(C)C` gave EBV gp42 block 91, MCL1 BIM primary 59, E coli Lon inh inactive, GLD-1 RNA inh inactive, Bcl-xL primary 60, MEX-5 binding inconclusive, Bcl-xL conf 106 and MCL1 inh confirm 140.
Screening COc1ccc(C2C=C(c3ccccc3)Nc3nc(NC(C)=O)nn32)cc1 (centres undefined) returned EBV gp42 block 58, MCL1 BIM primary 60, GLD-1 RNA inh 40, Bcl-xL primary 58, MEX-5 binding inactive, Bcl-xL conf 59 and MCL1 inh confirm 80.
For Cc1nc2cc3c(=O)n(C)cnc3cc2n1Cc1ccccc1 the results were E coli Lon inh inactive.
CC(Sc1nnnn1C)C(=O)NC1CCCC1 (centres undefined) was read as E coli Lon inh inactive and GLD-1 RNA inh inactive.
Screening CCOC(=O)c1cc(-c2ccc(/C=C3/C(=O)NC(=O)C(C#N)=C3C)o2)ccc1Cl returned EBV gp42 block 106, MCL1 BIM primary 121, E coli Lon inh inactive, GLD-1 RNA inh 42, Bcl-xL primary 85, MEX-5 binding inactive, Bcl-xL conf 105 and MCL1 inh confirm 150.
`Cc1c(O)c2c3c(cccc3c1O)C(=O)N(c1ccccc1)C2=O` gave EBV gp42 block 83, MCL1 BIM primary 98, E coli Lon inh inactive, GLD-1 RNA inh 82, Bcl-xL primary 91, MEX-5 binding inconclusive, Bcl-xL conf 92 and MCL1 inh confirm 105.
For NN1C(=O)/C(=C\c2ccco2)SC1=S the results were EBV gp42 block inactive, MCL1 BIM primary 55, E coli Lon inh inactive, GLD-1 RNA inh inactive, Bcl-xL primary inactive, MEX-5 binding inactive, Bcl-xL conf inactive and MCL1 inh confirm inactive.
Cc1ccc2c(c1)c1nc3ccccc3nc1n2C was read as MCL1 BIM primary 76, E coli Lon inh inactive, GLD-1 RNA inh inactive, Bcl-xL primary 58, MEX-5 binding inactive, Bcl-xL conf 84 and MCL1 inh confirm 136.
C#CCN1C(=O)S/C(=C\c2ccc(N3CCOCC3)cc2C)C1=O was read as EBV gp42 block inactive, MCL1 BIM primary 70, E coli Lon inh inactive, GLD-1 RNA inh inactive, Bcl-xL primary inactive, MEX-5 binding inconclusive, Bcl-xL conf 121 and MCL1 inh confirm 153.
COc1ccc(CCNC(=O)COC(=O)C23CC4CC(CC(Br)(C4)C2)C3)cc1 was read as EBV gp42 block inactive, MCL1 BIM primary inactive, E coli Lon inh inactive, GLD-1 RNA inh inactive, Bcl-xL primary inactive and MEX-5 binding inactive.
For COc1ccc(N2CCN(S(=O)(=O)CCNC(=O)C3CC(=O)N(c4ccccc4)C3)CC2)cc1 (centres undefined) the results were MCL1 BIM primary inactive, E coli Lon inh inactive, GLD-1 RNA inh inactive, Bcl-xL primary inactive and MEX-5 binding inactive.
`O=C(CN1C(=O)/C(=C/c2ccco2)SC1=S)NC1CCS(=O)(=O)C1` (centres undefined) gave MCL1 BIM primary 64, E coli Lon inh inactive, GLD-1 RNA inh inactive, Bcl-xL primary 44, MEX-5 binding inactive, Bcl-xL conf inactive and MCL1 inh confirm inactive.
`COc1ccc(CC(=O)NCc2ccc3c(c2)cc(C)n3C)cc1` gave EBV gp42 block inactive, MCL1 BIM primary inactive, E coli Lon inh inactive, GLD-1 RNA inh inactive, Bcl-xL primary inactive and MEX-5 binding inactive.
`O=C(CN1C(=O)/C(=C/c2ccco2)SC1=S)Nc1ccc(O)c(C(=O)O)c1` gave MCL1 BIM primary 58, E coli Lon inh inactive, GLD-1 RNA inh inactive, Bcl-xL primary 34, MEX-5 binding inactive, Bcl-xL conf inactive and MCL1 inh confirm 47.
Screening CN(CC(=O)Nc1sccc1C#N)C1CCCCC1 returned EBV gp42 block inactive, MCL1 BIM primary 112, E coli Lon inh inactive, GLD-1 RNA inh 62, Bcl-xL primary 61, MEX-5 binding inactive, Bcl-xL conf inactive and MCL1 inh confirm inactive.
O=C1c2cccc3c(N4CCCCC4)ccc(c23)C(=O)N1c1ccc(O)cc1 was read as EBV gp42 block inactive, MCL1 BIM primary 68, E coli Lon inh inactive, GLD-1 RNA inh 36, Bcl-xL primary 54, MEX-5 binding inconclusive, Bcl-xL conf 60 and MCL1 inh confirm 72.
`Cc1ccc2c(c1)c(=O)c1c3n2CCN(C(=O)CCl)C3CC1` (centres undefined) gave EBV gp42 block inactive, MCL1 BIM primary 55, E coli Lon inh inactive, GLD-1 RNA inh inactive, Bcl-xL primary 48, MEX-5 binding inactive, Bcl-xL conf 30 and MCL1 inh confirm 44.
`COc1ccc(C2c3ccc4ccccc4c3Oc3ncn(Cc4ccco4)c(=N)c32)cc1OC` (centres undefined) gave EBV gp42 block inactive, MCL1 BIM primary inactive, E coli Lon inh inactive, GLD-1 RNA inh inactive, Bcl-xL primary inactive and MEX-5 binding inactive.
CC(=NC1CC1)c1c(-c2ccccc2)[nH]n(-c2nc3ccccc3s2)c1=O was read as EBV gp42 block inactive, MCL1 BIM primary inactive, E coli Lon inh inactive, GLD-1 RNA inh inactive, Bcl-xL primary inactive and MEX-5 binding inactive.
`CC(=O)N1c2ccccc2C(=O)C1N1CCCCC1` (centres undefined) gave EBV gp42 block inactive, MCL1 BIM primary 69, E coli Lon inh inactive, GLD-1 RNA inh 58, Bcl-xL primary 65, MEX-5 binding inactive, Bcl-xL conf 52 and MCL1 inh confirm 63.
